Experimental data as given in paper PMC5540273 (PLoS ONE, 2017).

Test system: TNIK
Settings: concentration: 1 μM, replicates: in singlicate; n = 1
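Note: KINOMEscan kinase panel screen.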

| Compound | %Inh |
| --- | --- |
| N#Cc1cnc2cc(-c3cnc(CNCCN4CCOCC4)s3)ccc2c1Nc1ccc(Oc2ccccc2)cc1 [GW664114] | 92.9% |
| O=C(Nc1n[nH]c2cc(-c3cccs3)ccc12)C1CC1 [SB-731284] | 56% |
| CN(C)CCOc1ccc(-c2cc(-c3ccc(Cl)c(O)c3)c(-c3ccncc3)[nH]2)cc1.Cl.Cl [SB-684387] | 33% |
| Cc1cccc(Nc2nc(NCCN)ncc2C(N)=O)c1 [GSK1292139] | 89% |
| COC(=O)Nc1nc2cc(Oc3ccc(NC(=O)Nc4cccc(SC)c4)cc3)ccc2[nH]1.Cl [GW697999] | 0% |
| Nc1ncnc2scc(-c3ccc(NC(=O)Cc4cc(F)ccc4F)cc3)c12.O=C(O)C(F)(F)F [SB-731254-M] | 27% |
| CC(C)c1nc(-c2ccc(F)c(NS(=O)(=O)c3c(F)cccc3F)c2)c(-c2ccnc(Nc3ccc(N4CCOCC4)nc3)n2)s1 [GSK1804250] | 27% |
| NCCC(NC(=O)c1cc(Br)c(-c2ccnc3[nH]ccc23)s1)c1ccccc1.O=C(O)C(F)(F)F.O=C(O)C(F)(F)F (stereo not drawn) [GSK1307810] | 52% |
| COc1ccc(NC(=O)c2ccoc2)cc1-c1ccc(C(=O)NCC2CC2)cc1 [GW810437] | 21% |
